Measurements taken from PubChem BioAssay (EPA / NIEHS).
Inconclusive results are not listed. Calls of active or inactive are those of the source. Rule for the calls, unless noted: active = hit-call score of the fitted dose curve at least 0.9, where 1 is the maximum; inconclusive = response in the unintended direction; inactive = score below 0.9.

Legend:
[1] = ATG_VDRE_CIS: Attagene CIS-FACTORIAL HepG2 Assay for human Vitamin D Receptor Element (VDRE) (AID 2282968; active = hit-call score of the fitted dose curve at least 0.9, where 1 is the maximum; inactive = score below 0.9); settings: HepG2 VDRE cis-reporter transcription, actives raise or lower the signal
How it was run: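 Compounds were applied for 24 h to HepG2 cells transfected with promoter-regulated reporter units. Total RNA was reverse-transcribed, and reporter amplicons were fluorescently labelled and sized by capillary electrophoresis.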

[2] = molecular target: Estrogen receptor (Homo sapiens) (UniProt P03372); assay: ATG_ERa_TRANS: Attagene TRANS-FACTORIAL HepG2 Assay for human Estrogen Receptor alpha (ERa) (AID 2282970); settings: HepG2 Attagene TRANS ERa GAL4 reporter, mRNA
Chain of Estrogen receptor (Homo sapiens) (P03372 whole entry, looked up, the tested form may be a part): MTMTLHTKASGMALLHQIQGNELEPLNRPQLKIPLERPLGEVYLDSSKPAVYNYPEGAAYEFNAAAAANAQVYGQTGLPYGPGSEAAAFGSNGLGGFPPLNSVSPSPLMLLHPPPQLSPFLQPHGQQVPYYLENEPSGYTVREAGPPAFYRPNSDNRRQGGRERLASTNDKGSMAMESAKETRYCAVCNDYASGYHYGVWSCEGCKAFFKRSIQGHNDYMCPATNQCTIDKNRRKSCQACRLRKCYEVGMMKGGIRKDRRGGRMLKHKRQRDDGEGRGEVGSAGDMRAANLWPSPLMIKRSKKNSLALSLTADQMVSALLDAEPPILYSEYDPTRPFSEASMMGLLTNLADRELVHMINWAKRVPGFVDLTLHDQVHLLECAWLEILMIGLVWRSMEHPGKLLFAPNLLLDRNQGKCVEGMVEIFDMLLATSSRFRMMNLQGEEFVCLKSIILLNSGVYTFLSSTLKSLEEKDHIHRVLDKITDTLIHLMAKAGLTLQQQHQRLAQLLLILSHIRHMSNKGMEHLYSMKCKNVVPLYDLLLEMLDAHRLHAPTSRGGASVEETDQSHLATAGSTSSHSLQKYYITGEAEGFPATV
How it was run: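 Transfected HepG2 cells carrying GAL4-UAS-driven reporter units were dosed for 24 hours. Total RNA was reverse-transcribed, reporter sequences PCR-amplified, FAM-labelled, HpaI-digested and resolved by capillary electrophoresis. Increases over DMSO control defined activity.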

[3] = molecular target: X-box-binding protein 1 (Homo sapiens) (UniProt P17861); assay: ATG_Xbp1_CIS: Attagene CIS-FACTORIAL HepG2 Assay for human X-box Binding Protein 1 (XBP1) (AID 2282972; active = hit-call score of the fitted dose curve at least 0.9, where 1 is the maximum; inactive = score below 0.9); settings: HepG2 XBP1 cis-element reporter, Attagene multiplex; actives raise or lower the signal
How it was run: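 Human hepatoma HepG2, cis-element reporter system, 24 h treatment; mRNA quantified by RT-PCR/CE fluorescence; fit relative to DMSO.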

[4] = molecular target: Glucocorticoid receptor (Homo sapiens) (UniProt P04150); assay: ATG_GR_TRANS: Attagene TRANS-FACTORIAL HepG2 Assay for human Glucocorticoid Receptor (GR) (AID 2282978); settings: HepG2 Attagene TRANS GR reporter, mRNA transcription;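 note: activators score as hits since higher reporter transcript over DMSO is fitted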
Chain of Glucocorticoid receptor (Homo sapiens) (P04150 whole entry, looked up): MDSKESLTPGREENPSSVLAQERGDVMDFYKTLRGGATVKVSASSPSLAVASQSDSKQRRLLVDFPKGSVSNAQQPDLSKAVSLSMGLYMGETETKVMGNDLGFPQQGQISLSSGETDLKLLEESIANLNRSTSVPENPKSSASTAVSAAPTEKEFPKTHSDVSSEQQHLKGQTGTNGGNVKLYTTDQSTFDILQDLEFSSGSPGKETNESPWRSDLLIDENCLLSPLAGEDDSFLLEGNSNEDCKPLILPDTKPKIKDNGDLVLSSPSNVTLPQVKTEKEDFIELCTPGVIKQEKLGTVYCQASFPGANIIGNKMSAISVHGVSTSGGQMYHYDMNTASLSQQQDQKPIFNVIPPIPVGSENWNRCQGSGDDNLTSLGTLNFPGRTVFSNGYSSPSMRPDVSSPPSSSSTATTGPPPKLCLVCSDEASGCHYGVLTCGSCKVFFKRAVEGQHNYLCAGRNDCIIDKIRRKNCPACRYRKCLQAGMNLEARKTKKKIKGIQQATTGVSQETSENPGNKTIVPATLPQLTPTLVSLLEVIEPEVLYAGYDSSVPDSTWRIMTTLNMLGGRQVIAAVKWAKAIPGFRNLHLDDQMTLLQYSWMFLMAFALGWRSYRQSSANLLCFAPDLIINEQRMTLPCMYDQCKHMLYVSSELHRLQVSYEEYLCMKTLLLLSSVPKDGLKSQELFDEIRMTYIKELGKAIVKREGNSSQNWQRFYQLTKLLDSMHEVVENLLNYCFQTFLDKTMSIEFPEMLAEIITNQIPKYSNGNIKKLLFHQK
How it was run: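 After 24 h incubation with test chemical, transfected HepG2 cells were lysed for RNA; reporter cDNA was amplified, FAM-labelled, HpaI-digested and sized on a capillary analyser. Signal gain relative to DMSO was scored.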

[5] = molecular target: Oxysterols receptor LXR-alpha (Homo sapiens) (UniProt Q13133); assay: ATG_LXRa_TRANS: Attagene TRANS-FACTORIAL HepG2 Assay for human Liver X Receptor alpha (LXRa) (AID 2282980); settings: HepG2 Attagene TRANS reporter, LXRa transactivation
Chain of Oxysterols receptor LXR-alpha (Homo sapiens) (Q13133 whole entry, looked up): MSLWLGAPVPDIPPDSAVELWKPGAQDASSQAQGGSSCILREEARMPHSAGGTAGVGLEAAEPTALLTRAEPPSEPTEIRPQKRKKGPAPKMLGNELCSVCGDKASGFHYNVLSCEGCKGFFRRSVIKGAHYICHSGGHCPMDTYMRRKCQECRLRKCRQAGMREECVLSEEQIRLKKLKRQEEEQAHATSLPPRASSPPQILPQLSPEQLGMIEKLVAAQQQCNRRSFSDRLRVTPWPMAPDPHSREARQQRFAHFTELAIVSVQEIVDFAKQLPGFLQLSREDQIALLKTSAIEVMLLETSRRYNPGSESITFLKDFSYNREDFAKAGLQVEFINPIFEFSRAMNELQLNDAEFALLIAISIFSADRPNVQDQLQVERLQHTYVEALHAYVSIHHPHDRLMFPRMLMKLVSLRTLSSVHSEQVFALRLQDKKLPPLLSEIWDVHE
How it was run: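 Transient HepG2 transfectants, 24 h dosing, RT-PCR/CE mRNA reporter quantitation; gain-of-signal vs DMSO.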

[6] = molecular target: Oxysterols receptor LXR-beta (Homo sapiens) (UniProt P55055); assay: ATG_LXRb_TRANS: Attagene TRANS-FACTORIAL HepG2 Assay for human Liver X Receptor beta (LXRb) (AID 2282981); settings: HepG2 Attagene TRANS GAL4-LXRb reporter, mRNA
Chain of Oxysterols receptor LXR-beta (Homo sapiens) (P55055 whole entry, looked up, the tested form may be a part): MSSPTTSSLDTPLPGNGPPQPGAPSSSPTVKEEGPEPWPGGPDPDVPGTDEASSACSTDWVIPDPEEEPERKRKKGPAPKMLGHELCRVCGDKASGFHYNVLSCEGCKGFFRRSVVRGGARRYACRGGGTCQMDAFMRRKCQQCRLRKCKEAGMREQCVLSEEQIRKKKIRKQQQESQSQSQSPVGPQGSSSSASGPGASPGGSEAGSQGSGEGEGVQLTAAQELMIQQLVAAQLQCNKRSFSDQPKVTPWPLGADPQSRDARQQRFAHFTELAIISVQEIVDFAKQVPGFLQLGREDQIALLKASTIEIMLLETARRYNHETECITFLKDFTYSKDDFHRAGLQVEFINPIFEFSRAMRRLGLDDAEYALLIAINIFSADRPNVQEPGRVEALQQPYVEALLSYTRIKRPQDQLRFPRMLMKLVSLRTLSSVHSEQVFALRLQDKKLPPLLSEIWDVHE
How it was run: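 Multiplexed reporter assay, HepG2, 24 h dosing. Fluorescence of labelled RT-PCR products after capillary electrophoresis gives transcript level; positive fitting direction relative to DMSO.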

[7] = ATG_M_06_TRANS: Attagene TRANS-FACTORIAL HepG2 Assay for M06 Transcription Factor (Internal Marker) (AID 2282983); settings: HepG2 Attagene TRANS M06 internal marker reporter
How it was run: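 Human liver HepG2 cells bearing transiently transfected chimeric NR-GAL4 reporter units were treated with chemicals for 24 h. Total RNA was reverse-transcribed, reporter sequences amplified and labelled, then quantified by capillary electrophoresis. Activity was fitted upward relative to DMSO.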

[8] = molecular target: Transcriptional activator Myb (Homo sapiens) (UniProt P10242); assay: ATG_Myb_CIS: Attagene CIS-FACTORIAL HepG2 Assay for human Myeloblastosis (Myb) Proto-Oncogene Transcription Factor (AID 2282986; active = hit-call score of the fitted dose curve at least 0.9, where 1 is the maximum; inactive = score below 0.9); settings: HepG2 Attagene CIS-FACTORIAL Myb reporter transcription; actives raise or lower the signal
Chain of Transcriptional activator Myb (Homo sapiens) (P10242 whole entry, looked up): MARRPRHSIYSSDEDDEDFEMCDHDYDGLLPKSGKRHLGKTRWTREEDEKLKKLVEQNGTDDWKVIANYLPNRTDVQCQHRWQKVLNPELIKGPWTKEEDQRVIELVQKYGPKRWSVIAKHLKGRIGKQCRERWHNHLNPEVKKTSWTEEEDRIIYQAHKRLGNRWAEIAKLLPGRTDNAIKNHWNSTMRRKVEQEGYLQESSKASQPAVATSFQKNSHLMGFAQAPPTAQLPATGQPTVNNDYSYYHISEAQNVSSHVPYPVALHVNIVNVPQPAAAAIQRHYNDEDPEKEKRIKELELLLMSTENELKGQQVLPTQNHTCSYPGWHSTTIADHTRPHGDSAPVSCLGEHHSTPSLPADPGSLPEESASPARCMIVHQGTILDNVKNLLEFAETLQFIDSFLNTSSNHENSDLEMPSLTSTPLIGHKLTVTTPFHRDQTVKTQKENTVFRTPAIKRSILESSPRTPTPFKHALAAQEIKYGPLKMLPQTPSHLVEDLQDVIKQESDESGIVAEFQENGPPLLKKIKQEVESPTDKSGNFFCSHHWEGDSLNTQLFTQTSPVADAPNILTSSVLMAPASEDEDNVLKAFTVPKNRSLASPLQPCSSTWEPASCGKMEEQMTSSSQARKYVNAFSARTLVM
How it was run: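 After 24 h of compound dosing, total RNA from transfected HepG2 cells is reverse-transcribed and the reporter sequences amplified, labeled and separated by capillary electrophoresis. Values come from bidirectional fitting against DMSO.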

[9] = molecular target: Nuclear respiratory factor 1 (Homo sapiens) (UniProt Q16656); assay: ATG_NRF1_CIS: Attagene CIS-FACTORIAL HepG2 Assay for human Nuclear Respiratory Factor 1 (NRF1) Orphan Gene (AID 2282987; active = hit-call score of the fitted dose curve at least 0.9, where 1 is the maximum; inactive = score below 0.9); settings: HepG2 NRF1 cis-element reporter, Attagene multiplex; actives raise or lower the signal
How it was run: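 Measured: fluorescent reporter-specific RT-PCR products from transfected HepG2 cells, separated by capillary electrophoresis. Exposure lasted 24 h. Analysis used bidirectional curve fitting with DMSO as negative control.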

[10] = ATG_NFI_CIS: Attagene CIS-FACTORIAL HepG2 Assay for human Nuclear Factor I (NFI) (AID 2282989; active = hit-call score of the fitted dose curve at least 0.9, where 1 is the maximum; inactive = score below 0.9); settings: HepG2 cis-regulatory reporter, NFI response element transcription; actives raise or lower the signal
How it was run: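 HepG2 cells transiently transfected with cis-element-driven multiplexed reporter transcription units, dosed for 24 h. Reporter mRNA quantified by RT-PCR, fluorescent labelling, HpaI digestion and capillary electrophoresis; bidirectional fit versus DMSO baseline.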

[11] = molecular target: Hepatocyte nuclear factor 4-alpha (Homo sapiens) (UniProt P41235); assay: ATG_HNF4a_TRANS: Attagene TRANS-FACTORIAL HepG2 Assay for human Hepatocyte Nuclear Factor 4 alpha (HNF4a) (AID 2282982); settings: HepG2 HNF4a transactivation reporter, mRNA readout
Chain of Hepatocyte nuclear factor 4-alpha (Homo sapiens) (P41235 whole entry, looked up, the tested form may be a part): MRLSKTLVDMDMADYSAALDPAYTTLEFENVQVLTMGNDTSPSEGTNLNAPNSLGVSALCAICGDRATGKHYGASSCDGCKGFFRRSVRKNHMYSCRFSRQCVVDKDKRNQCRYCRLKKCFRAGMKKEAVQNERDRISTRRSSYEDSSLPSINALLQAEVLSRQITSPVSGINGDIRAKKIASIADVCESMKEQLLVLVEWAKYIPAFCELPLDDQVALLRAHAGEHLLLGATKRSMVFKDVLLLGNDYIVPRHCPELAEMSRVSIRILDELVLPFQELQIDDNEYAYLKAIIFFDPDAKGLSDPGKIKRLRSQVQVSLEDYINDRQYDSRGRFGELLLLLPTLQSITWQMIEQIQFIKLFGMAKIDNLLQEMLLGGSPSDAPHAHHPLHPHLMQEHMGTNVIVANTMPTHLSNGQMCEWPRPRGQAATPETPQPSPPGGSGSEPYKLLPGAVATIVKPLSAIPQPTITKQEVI
How it was run: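 Endpoint reflects transcriptional activation of a GAL4-UAS reporter by an HNF4a-GAL4 chimera in transfected HepG2 cells, 24 h post-dosing. Fluorescence from RT-PCR products separated by capillary electrophoresis; DMSO baseline.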

[12] = ATG_M_32_TRANS: Attagene TRANS-FACTORIAL HepG2 Assay for M32 Transcription Factor (Internal Marker) (AID 2282984); settings: HepG2 Attagene TRANS M32 internal marker reporter
How it was run: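 Internal-marker readout from a multiplexed transcription reporter panel. HepG2 cells were transfected with GAL4-UAS reporter units, treated 24 hours, and reporter transcript levels determined by fluorescence after RT-PCR and capillary separation.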

[13] = molecular target: Nuclear receptor subfamily 4 group A member 2 (Homo sapiens) (UniProt P43354); assay: ATG_NURR1_TRANS: Attagene TRANS-FACTORIAL HepG2 Assay for human Nuclear Receptor Related Protein 1 (NURR1) (AID 2282985); settings: HepG2 Attagene TRANS reporter, mRNA readout
Chain of Nuclear receptor subfamily 4 group A member 2 (Homo sapiens) (P43354 whole entry, looked up): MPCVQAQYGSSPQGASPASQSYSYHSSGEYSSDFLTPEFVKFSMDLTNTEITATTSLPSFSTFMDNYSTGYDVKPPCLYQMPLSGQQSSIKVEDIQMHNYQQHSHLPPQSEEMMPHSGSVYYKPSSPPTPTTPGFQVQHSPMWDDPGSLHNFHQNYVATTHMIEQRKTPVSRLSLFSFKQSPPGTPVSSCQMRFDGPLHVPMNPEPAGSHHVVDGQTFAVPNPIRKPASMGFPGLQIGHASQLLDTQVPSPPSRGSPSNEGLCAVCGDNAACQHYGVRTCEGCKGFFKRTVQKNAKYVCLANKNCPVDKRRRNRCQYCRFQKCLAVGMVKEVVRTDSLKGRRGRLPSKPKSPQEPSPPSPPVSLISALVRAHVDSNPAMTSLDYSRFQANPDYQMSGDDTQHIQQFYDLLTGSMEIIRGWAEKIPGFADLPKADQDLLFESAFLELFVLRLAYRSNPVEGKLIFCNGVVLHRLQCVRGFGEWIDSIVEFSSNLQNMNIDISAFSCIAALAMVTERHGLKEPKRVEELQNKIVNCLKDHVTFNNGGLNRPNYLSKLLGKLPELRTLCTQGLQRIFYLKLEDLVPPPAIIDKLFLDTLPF
How it was run: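 Endpoint: reporter mRNA increase relative to DMSO. HepG2 cells transfected with reporter units, treated 24 h; RNA processed by RT-PCR, labelling, HpaI digestion and capillary electrophoresis.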

[14] = molecular target: Steroid hormone receptor ERR1 (Homo sapiens) (UniProt P11474); assay: ATG_ERRa_TRANS: Attagene TRANS-FACTORIAL HepG2 Assay for human Estrogen-Related Receptor alpha (ERRa) (AID 2282971); settings: HepG2 Attagene TRANS reporter, ERRa transactivation
Chain of Steroid hormone receptor ERR1 (Homo sapiens) (P11474 whole entry, looked up, the tested form may be a part): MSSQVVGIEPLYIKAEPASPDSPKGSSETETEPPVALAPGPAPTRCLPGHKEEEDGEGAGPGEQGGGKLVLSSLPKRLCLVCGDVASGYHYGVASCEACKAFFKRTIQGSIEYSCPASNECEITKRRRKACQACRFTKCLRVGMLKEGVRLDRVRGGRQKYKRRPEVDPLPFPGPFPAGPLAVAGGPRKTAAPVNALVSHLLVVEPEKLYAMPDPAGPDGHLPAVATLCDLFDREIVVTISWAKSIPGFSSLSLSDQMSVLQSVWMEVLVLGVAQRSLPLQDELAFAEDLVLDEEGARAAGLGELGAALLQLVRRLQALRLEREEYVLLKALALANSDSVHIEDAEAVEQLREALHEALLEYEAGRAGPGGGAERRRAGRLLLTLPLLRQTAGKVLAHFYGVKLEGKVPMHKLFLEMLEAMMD
How it was run: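 HepG2 cells were transiently transfected with multiple GAL4-UAS reporter units, then dosed with compound for 24 h. Total RNA was reverse-transcribed, reporter cDNA PCR-amplified and fluorescently labelled, and fragments resolved by capillary electrophoresis; induction was compared with DMSO.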

[15] = molecular target: Bile acid receptor (Homo sapiens) (UniProt Q96RI1); assay: ATG_FXR_TRANS: Attagene TRANS-FACTORIAL HepG2 Assay for Farnesoid X Receptor (FXR) (AID 2282979); settings: HepG2 Attagene TRANS FXR-GAL4 reporter transcription;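 note: hits raise reporter mRNA above DMSO so AC50 marks FXR activation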
Chain of Bile acid receptor (Homo sapiens) (Q96RI1 whole entry, looked up, the tested form may be a part): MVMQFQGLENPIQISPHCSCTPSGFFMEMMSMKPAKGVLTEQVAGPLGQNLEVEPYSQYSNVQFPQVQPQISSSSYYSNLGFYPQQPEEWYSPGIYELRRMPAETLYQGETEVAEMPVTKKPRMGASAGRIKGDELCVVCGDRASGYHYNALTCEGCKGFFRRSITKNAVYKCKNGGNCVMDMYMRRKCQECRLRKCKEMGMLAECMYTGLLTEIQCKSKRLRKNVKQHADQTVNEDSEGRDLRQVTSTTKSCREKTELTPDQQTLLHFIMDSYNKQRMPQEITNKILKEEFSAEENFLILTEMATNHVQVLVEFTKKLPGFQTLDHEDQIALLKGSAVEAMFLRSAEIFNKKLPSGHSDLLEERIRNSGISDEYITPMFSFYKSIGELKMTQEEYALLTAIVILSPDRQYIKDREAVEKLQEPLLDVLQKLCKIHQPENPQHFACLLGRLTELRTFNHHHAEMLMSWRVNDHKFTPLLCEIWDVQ
How it was run: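 Chimeric FXR-GAL4 activity in transiently transfected human HepG2 liver cells is scored as induction of reporter mRNA after 24 h of dosing. Detection uses RT-PCR with fluorescent labelling and capillary electrophoresis, with DMSO serving as baseline.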

[16] = ATG_M_19_TRANS: Attagene TRANS-FACTORIAL HepG2 Assay for M19 Transcription Factor (Internal Marker) (AID 2282974); settings: HepG2 Attagene TRANS-FACTORIAL M19 internal marker reporter
How it was run: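 Transfected HepG2 (GAL4-UAS MRTUs), 24 h compound, TriZol RNA, DNase-treated RT, reporter PCR, FAM label, HpaI digest, CE fluorescence; gain vs DMSO.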

[17] = ATG_GAL4_TRANS: Attagene TRANS-FACTORIAL HepG2 Assay for GAL4 (Internal Marker) (AID 2282976); settings: HepG2 Attagene TRANS GAL4 internal marker reporter
How it was run: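 Fluorescence from capillary electrophoresis of labelled RT-PCR products quantifies reporter mRNA induction after 24 h dosing of HepG2 cells carrying transfected GAL4-UAS reporter transcription units. Vehicle DMSO serves as baseline.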

[18] = molecular target: Estrogen-related receptor gamma (Homo sapiens) (UniProt P62508); assay: ATG_ERRg_TRANS: Attagene TRANS-FACTORIAL HepG2 Assay for human Estrogen-Related Receptor gamma (ERRg) (AID 2282977); settings: HepG2 Attagene TRANS reporter, ERRg transactivation;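 note: hits increase reporter signal over DMSO so potencies reflect activators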
How it was run: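 Exogenous NR-Gal4 chimera activity measured as reporter transcript induction after 24 h in transiently transfected HepG2 cells. RNA reverse-transcribed, PCR-amplified, 6-FAM-labelled and resolved by capillary electrophoresis; increase over DMSO baseline.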

Measured: AC50

C[C@]12CC[C@@H]3c4ccc(O)cc4CC[C@H]3[C@@H]1CC[C@@H]2OC(=O)CCC1CCCC1
active: [2] 0.0823 µM | [10] 100 µM
inactive: [1] | [3] | [4] | [5] | [6] | [7] | [8] | [9]

COCC1CCC(CO)CC1 (stereo not given)
inactive: [1] | [2] | [6] | [7] | [8] | [9] | [10]

CC(C)(c1ccc(Oc2ccc(N)cc2)cc1)c1ccc(Oc2ccc(N)cc2)cc1
active: [1] 3.6 µM | [5] 3.21 µM | [13] 7.23 µM
inactive: [2] | [3] | [6] | [11] | [12] | [8] | [9] | [10]

FC(F)(F)C1(F)C(F)(F)C(F)(F)C(F)(F)C1(F)F
inactive: [1] | [2] | [14] | [3] | [4] | [15] | [12] | [8] | [9] | [10]

CCCCCCCCCCCC(=O)NCCCN(C)C
active: [1] 18 µM | [3] 19.1 µM | [10] 17.1 µM
inactive: [2] | [16] | [8]

O=P(O)(O)CCC(F)(F)C(F)(F)C(F)(F)C(F)(F)C(F)(F)C(F)(F)F
not listed: [5] | [6] | [13] | [16] | [18]
inactive: all other assays above

FC(F)(F)C1(F)C(F)(F)C(F)(F)C(F)(F)C(F)(C(F)(F)F)C1(F)F (stereo not given)
inactive: [1] | [2] | [14] | [3] | [4] | [15] | [7] | [12] | [8] | [10]

CCOC=O
inactive: [1] | [17] | [18] | [4] | [11] | [8] | [10]
active: [2] 59.7 µM

COC1=CC(=O)C[C@@H](C)[C@]12Oc1c(Cl)c(OC)cc(OC)c1C2=O
not listed: [5] | [7] | [9] | [13] | [14] | [17] | [18]
inactive: all other assays above

CCCCCCCCCCCCCC[n+]1ccccc1
active: [18] 189 µM | [6] 53.6 µM | [11] 100 µM | [12] 47 µM | [13] 9.84 µM
not listed: [2] | [7] | [9] | [16] | [17]
inactive: all other assays above

CCCCCCCCC1CCC(=O)O1 (stereo not given)
inactive: [1] | [2] | [3] | [4] | [15] | [5] | [12] | [8] | [9] | [10]

O=C(OC(=O)C(F)(F)C(F)(F)F)C(F)(F)C(F)(F)F
inactive: [1] | [2] | [3] | [15] | [5] | [11] | [8] | [9] | [10]

Clc1ccc2c(Cl)ccnc2c1
inactive: [1] | [2] | [14] | [3] | [4] | [11] | [12] | [8] | [9] | [10]

O=C1C=CC(=O)N1c1cccc(N2C(=O)C=CC2=O)c1
not listed: [3] | [5] | [13] | [16] | [17]
inactive: all other assays above

O=C1Cc2ccccc2N1c1c(Cl)cccc1Cl
active: [1] 1.4 µM | [2] 4.59 µM
not listed: [5] | [6] | [9] | [13] | [14] | [18]
inactive: all other assays above

O=S(=O)(c1ccc(OCc2ccccc2)cc1)c1ccccc1O
inactive: [2] | [4] | [15] | [12] | [9]
active: [1] 8.61 µM | [3] 31 µM | [8] 33.4 µM | [10] 33.4 µM

OCC1CCC(CO)CC1 (stereo not given)
inactive: [1] | [2] | [4] | [15] | [6] | [7] | [13] | [8] | [10]

O=C(F)C(F)(F)C(F)(F)C(F)(F)C(F)F
not listed: [3] | [5] | [16] | [18]
inactive: all other assays above

CCC(=O)O
inactive: [1] | [2] | [3] | [17] | [4] | [11] | [12] | [8] | [9] | [10]
